Screens as filed in PubChem.
Most compounds without a hit are left out; they make up all but 3.2% or so of the library.
CaV13 FRET inh: Primary screen for inhibitors of IQ motif and Ca2+-dependent inactivation inhibitor domain binding in CACNA1D, Förster resonance energy transfer in living cells, …; HEK cells, CFP/YFP FRET ICDI-IQ, plate reader, 10 min; percent FRET-ratio fall versus neutral wells; inhibition, % at 12.3 µM; 340,000 compounds, 0.098% hits;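 active = mean replicate inhibition of at least 30% and at least 1% of replicates passing that level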;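 note: 0% = median of the neutral control wells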
Ecoli rRNA inh: selective bacterial rRNA inhibition in E. coli | E. coli WT GFP vs humanized-ribosome RFP mutants, fluorescence, 24 h; hits give low values; DMSO median 0, no signal -100 | GFP signal change (wild-type ribosome), % (concentration not given with the values) | 350,000 compounds, 1.6% hits | AID 720706;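 active = significant combined selectivity score with lowered wild-type GFP, culture density cut under 30%, mutant RFP and density less affected; inactive = any of these conditions unmet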
ERAP1 inh: ERAP1 (human) enzyme inhibition | recombinant ERAP1, Leu-AMC fluorescence, 60 min | Q9NZ08 | 340,000 compounds, 0.15% hits | inhibition, % at 10.7 µM;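 active = mean replicate inhibition of at least 30%, or all replicates individually reaching that 30% level; inactive = mean below 30% and not every replicate reaching it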;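 note: 0% = neutral control wells and 100% = L-leucinethiol positive control wells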
Target sequence (Q9NZ08 whole entry, looked up): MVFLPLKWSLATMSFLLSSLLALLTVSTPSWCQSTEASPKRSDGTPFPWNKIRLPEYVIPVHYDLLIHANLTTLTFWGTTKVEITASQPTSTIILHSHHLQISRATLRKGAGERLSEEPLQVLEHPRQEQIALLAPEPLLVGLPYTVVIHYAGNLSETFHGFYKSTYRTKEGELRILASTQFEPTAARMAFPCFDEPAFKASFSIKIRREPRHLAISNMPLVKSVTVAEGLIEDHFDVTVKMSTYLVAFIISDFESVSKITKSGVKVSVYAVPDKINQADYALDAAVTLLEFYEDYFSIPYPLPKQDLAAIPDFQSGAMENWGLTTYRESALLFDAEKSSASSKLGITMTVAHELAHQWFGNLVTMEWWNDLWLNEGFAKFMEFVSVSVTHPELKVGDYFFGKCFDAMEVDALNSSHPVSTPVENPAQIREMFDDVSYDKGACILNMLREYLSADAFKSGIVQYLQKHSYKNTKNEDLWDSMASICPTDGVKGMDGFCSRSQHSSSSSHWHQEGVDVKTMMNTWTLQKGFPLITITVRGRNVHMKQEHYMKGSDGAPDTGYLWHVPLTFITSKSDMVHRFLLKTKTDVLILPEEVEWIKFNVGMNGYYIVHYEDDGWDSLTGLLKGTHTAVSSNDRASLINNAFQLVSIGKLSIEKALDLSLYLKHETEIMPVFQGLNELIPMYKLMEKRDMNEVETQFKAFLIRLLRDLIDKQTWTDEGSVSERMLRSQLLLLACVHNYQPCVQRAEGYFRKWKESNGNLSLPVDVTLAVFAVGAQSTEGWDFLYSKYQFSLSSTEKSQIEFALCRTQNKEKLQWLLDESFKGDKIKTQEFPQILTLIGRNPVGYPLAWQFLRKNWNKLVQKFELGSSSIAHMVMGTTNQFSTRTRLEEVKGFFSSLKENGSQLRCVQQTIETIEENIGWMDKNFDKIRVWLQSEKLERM
PGC1a acetyl inh: modulators of PGC1a acetylation | U2OS PGC1a acetylation, AlphaScreen anti-acetyl-lysine; with virally co-expressed GCN5 acetyltransferase | inhibition, % at 15.6 µM | 350,000 compounds, 0.17% hits;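 active = every replicate shows inhibition of at least 40%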;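 note: 0% = neutral control wells and 100% = positive control wells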
DENV2 CPE: protects cells from dengue virus 2 cytopathic effect; CPE inhibition, % at 9.99 µM; 350,000 compounds, 1.7% hits; DENV2-infected cells, cytopathic effect rescue, plate reader; AID 651640; in the data active = CPE inhibition above about 20%, passing the limit was not always enough; tested in BHK-21 cells;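 note: 0% = median of neutral control wells and 100% = median of positive control wells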
INS-1E GSIS act: GLuc luminescence reporter in INS-1E cells, primary screen for activators of glucose-dependent secretion of insulin; INS-1E GLuc reporter insulin secretion, 2-3 h; activation, % at 16.6 µM; 370,000 compounds, 0.61% hits; AID 743287;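 active = lowest replicate activation of at least 40%, so every replicate reaches that level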;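 note: 0% = median of neutral control wells and 100% = median of IBMX positive control wells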
An asterisk follows results filed as active; u = inconclusive; x = not tested or not shown; ! = not confirmed by another sample.

SMILES	CaV13 FRET inh	Ecoli rRNA inh	ERAP1 inh	PGC1a acetyl inh	DENV2 CPE	INS-1E GSIS act
O=C1NC[C@H](CCCCN2C[C@H](Cc3ccc(O)cc3)N(CCC3CCCCC3)C(=O)C2=O)N(CCc2ccc(O)cc2)C1=O	-4	-25*	-3	x	2	8
CCOc1ccccc1N=c1oc2cc(O)ccc2cc1C(=O)NCC1CCCO1 (stereo unspecified)	33*	-24	-54	-5	-8	x
C[C@@H]1CN([C@@H](C)CO)C(=O)Cc2cc(NC(=O)Nc3ccc(C(F)(F)F)cc3)ccc2O[C@H]1CN(C)CC1CCCCC1	x	-9	3	-18	-11	9
CC(C)(C)c1nc2ccc(Cl)cn2c1CC1CCCCC1	-6	30	-2	-6	1	53*
COc1ccc(Cl)cc1NC(=S)NNC(=O)c1cccs1	1	-32*	x	x	8	-53
CCCC(=O)NC(=S)Nc1cccc(NC(=O)c2ccccc2)c1	-4	12	4	-2	u	2
CN1C[C@H]2[C@@H](c3ccccc31)[C@@H](CO)N2C(=O)C1CC1	x	3	0	10	-14	2
COc1ccc2c3c([nH]c2c1)[C@H](CO)N(C(=O)c1ccccc1)CC31CN(S(=O)(=O)c2cccs2)C1	x	-6	x	-13	82*	26
COc1cc2nc(Nc3ccc(C)c(C)c3)nc(N)c2cc1OC	-18	-38*	-1	x	-1	22
COc1ccccc1CNC(=O)CCCc1cn(C)c2ccccc12	-3	-25	-2	-3	-6	-6
CO[C@@H]1CN(C)C(=O)c2ccc(NC(C)=O)cc2OC[C@@H](C)N(S(C)(=O)=O)C[C@H]1C	x	2	0	x	94*	-1
C[C@H]1CCCCO[C@H](CN(C)Cc2ccccc2)[C@@H](C)CN([C@@H](C)CO)C(=O)c2cc(NS(=O)(=O)c3cn(C)cn3)ccc2O1	x	4	9	12	2	12
CC(C)CC#Cc1ccc2c(c1)O[C@@H](CN(C)Cc1ccccc1)[C@H](C)CN([C@H](C)CO)S2(=O)=O	x	2	x	0	x	346*
O=C(Nc1ccc(CN2CCOCC2)cc1)c1ccc(Cl)cc1	-2	10	-1	x	15	7
O=C(NCc1ccccn1)C1CCN(C(=O)c2cc3sccc3n2Cc2ccc(F)cc2)CC1	-4	-15	8	-11	-14	-6
S=C1NC2(CCCCC2)N=C1c1ccccc1	-1	x	x	x	x	13
Cc1ccc(S(=O)(=O)Nc2ccc3c(c2)C(=O)N([C@@H](C)CO)C[C@@H](C)[C@@H](CN(C)CC2CC2)OCCCC[C@@H](C)O3)cc1	-9	7	-16	-10	63*!	5
Cc1cc(N2C(=O)C(O)=C(C(=O)c3ccco3)C2c2cccc(Cl)c2)no1 (stereo unspecified)	-2	-32*	3	x	-2	-29
COc1ccc([C@H]2CC=CC[C@@H](C)Oc3ccccc3C(=O)N(C)[C@H](C)C(=O)N2)c(OC)c1 (mixture of isomers)	x	-2	x	x	x	-10
COCCCOc1cc(NCc2ccccc2)c2ncn(C(C)C)c2c1	122*	-8	3	x	-14	-36
O=C(NC1CCCCC1)N[C@H]1CC[C@@H](CC(=O)N2CCOCC2)O[C@@H]1CO	x	-2	1	-6	x	3
CC(C)c1ccc(N(C(=O)c2snc(C(N)=O)c2N)C(C(=O)NCC2CCCO2)c2ccc(N(C)C)cc2)cc1 (stereo unspecified)	-3	4	-5	-16	32*	-1
C[C@H](CO)N1C[C@H](C)[C@@H](CN(C)C(=O)C2CCCCC2)OCCCC[C@H](C)Oc2ccc(NC(=O)C3CCCCC3)cc2C1=O	x	-5	1	2	-6	-22
O=C([C@@H]1[C@@H](CO)[C@@H]2Cn3c(ccc(-c4ccccc4)c3=O)[C@@H]2N1Cc1cocn1)N1CCCCC1	x	1	-2	x	-9	2
Cc1c(CCC(=O)NCCCN2CCCC2=O)c(=O)oc2cc(O)ccc12	x	x	-5	-4	67*	7
Cn1nc(C(F)(F)F)c(-c2ccc(F)cc2)c1NC(=O)Nc1ccc(F)cc1	-2	-30*	1	-13	-11	-33
Cc1noc(C)c1NC(=O)Nc1ccc2c(c1)C(=O)N([C@H](C)CO)C[C@@H](C)[C@H](CN(C)C(=O)NC1CCCCC1)OCCCC[C@@H](C)O2	x	-1	1	5	6	-4
